# CatS block: human cathepsin S inhibition | AID 501 | P25774 | inhibition, %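 (tested at 5 µM per compound within 10-compound mixtures)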 | actives 0.06% (n = 62,000) | recombinant cathepsin S, AMC dipeptide fluorescence, pooled mixtures; in the data active = inhibition above about 32%, passing the limit was not always enough; inconclusive = no clear call, values can overlap the other calls;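 also: 0% = enzyme without compound and 100% = blank without enzyme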
# Target sequence (P25774 115-331 limits assumed): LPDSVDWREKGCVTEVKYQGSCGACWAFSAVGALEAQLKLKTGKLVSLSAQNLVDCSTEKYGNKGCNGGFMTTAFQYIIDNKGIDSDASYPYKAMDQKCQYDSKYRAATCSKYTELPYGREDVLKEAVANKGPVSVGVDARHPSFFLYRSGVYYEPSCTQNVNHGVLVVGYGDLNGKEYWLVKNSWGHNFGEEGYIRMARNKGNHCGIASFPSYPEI
# CatB block: inhibitors of human cathepsin B | purified cathepsin B, fluorogenic substrate, fluorescence | AID 453 | inhibition, %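 (tested at 10 µM)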 | actives 0.1% (n = 63,000) | P07858; in the data active = inhibition above about 21%;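 also: 0% = enzyme with no compound and 100% = no enzyme blank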
# Hsp90 block: displaces geldanamycin probe from tumor Hsp90. P07900. NCI-N417 lysate Hsp90, Cy3B-geldanamycin FP displacement. inhibition, % at 30 µM. actives 0.35% (n = 64,000). AID 429;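 active = inhibition above 50%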;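 also: 0% = tracer plus lysate wells and 100% = tracer alone without lysate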
# CatB mixtures: inhibitors of human cathepsin B in compound mixtures | P07858 | Purified cathepsin B, AMC dipeptide fluorescence | inhibition, %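 (ten-compound pools at 5 µM per compound and 50 µM total)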 | actives 0.06% (n = 62,000) | AID 488; in the data active = inhibition above about 22%, passing the limit was not always enough; inconclusive = no clear call, values can overlap the other calls;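 also: 0% = enzyme without compound and 100% = no enzyme blank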
# Htt clearance: compounds clearing mutant huntingtin protein; actives 0.42% (n = 47,000); inhibition, % at 1.5 µM; HeLa Exon1htt(103Q)mCFP, aggregate imaging; zero = plate's median compound well;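 active = inhibition of aggregate fluorescence above about 70%, also judged a hit by eye on the cell image, limit read from the data, passing the limit was not always enough; inconclusive = no rule stated for this call; inactive = not judged a hit on image review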;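 also: cells exposed to compound for three days before fixation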
# CatL inh: blocks human cathepsin L protease activity; P07711; purified cathepsin L, fluorogenic substrate, fluorescence; actives 0.17% (n = 58,000); inhibition, %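 (tested at 10 µM)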; AID 460; in the data active = inhibition above about 45%;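 also: 0% = enzyme with no compound and 100% = no enzyme blank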
# Target sequence (P07711 114-288 limits assumed): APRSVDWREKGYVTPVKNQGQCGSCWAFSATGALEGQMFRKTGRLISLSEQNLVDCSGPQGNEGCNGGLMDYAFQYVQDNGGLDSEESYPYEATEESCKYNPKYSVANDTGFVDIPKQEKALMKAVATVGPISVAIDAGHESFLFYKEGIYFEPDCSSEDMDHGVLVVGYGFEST
# Target sequence (P07711 292-333 limits assumed): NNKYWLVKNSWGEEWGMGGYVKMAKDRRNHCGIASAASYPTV
# Numbers without * were called inactive; ? = inconclusive; · = no result shown. Only some compounds are listed: those with a hit (about 0.71% of all), similar ones and a draw of the others.
SMILES,CatS block,CatB block,Hsp90 block,CatB mixtures,Htt clearance,CatL inh
C1CCC2(CC1)C1=C(CCCC1)Nc1nnnn12,0.7,1.7,0.8,-0.2,-14.6,0.1
Nc1nc2c(nc(Br)n2C2OC3COP(=O)(O)O[C@@H]3C2O)c(=O)[nH]1 (stereo partly drawn),·,·,-1.3,·,·,·
CC(=O)Nc1c(C(=O)c2ccccc2)oc2ccccc12,?,-1.8,3.5,6.5,·,103.6*
O=C1c2ccccc2NC(c2ccco2)N1O (stereo not drawn),4.2,2.4,-4.3,8.4,-9.3,4.1
CCC(C)[C@@H](NC(=O)OC(C)(C)C)c1nnc(S(=O)(=O)Cc2cccc(C)c2)o1 (stereo partly drawn),2.7,33.7*,-1.9,22.8*,18.3,76.0*
Cc1ccc(O)c(/C=N/NC(=O)C2=NNC(c3ccccc3)(c3ccccc3)C2)c1,·,·,·,·,71.1*,·
Cc1occc1C(=O)n1nnc2ccccc21,7.4,10.7,-2.8,-2.7,·,24.1
COc1ccc(-c2cnn(-c3ccccc3)c2N)cc1OC,-3.9,·,-3.9,-2.7,·,·
Cc1ccc2c(C(=O)CN3CCCCC3CCO)c(C)[nH]c2c1 (stereo not drawn),21.3,3.9,-3.8,29.5*,·,-3.5
COc1cc(NCCCN)c2ncccc2c1,·,·,-6.7,·,·,·
CCOC(=O)c1sc2nccc(N(C)C)c2c1N=CNOC,·,·,·,·,73.0*,·
Nc1nc2c(s1)CCc1c-2cnn1-c1ccccc1,-1.1,1.6,93.0*,2.5,19.9,5.8
CCN1C(=O)c2cccc3c(NC(=O)c4ccc(S(=O)(=O)N5CCOCC5)cc4)ccc1c23,17.3,-2.2,-0.4,7.2,71.7*,16.8
C=CCn1c(O)c(CN2CCOCC2)c(C)c(C#N)c1=O,4.1,-2.7,-4.7,-1.4,·,103.4*
COc1cccc(C(=O)NC2CC3CCCC(C2)N3CC(=O)Nc2ccccc2)c1 (stereo not drawn),·,·,94.9*,·,·,·
O=C1C2=C(Nc3ccccc3SC2c2ccco2)c2ccccc21 (stereo not drawn),-4.9,1.6,-2.1,0.2,73.7*,·
COc1ccc(CCNC(=O)Cn2c(-c3nonc3N)nc3ccccc32)cc1OC,-6.6,14.1,0.7,12.4,-39.5,10.2
CCOC(=O)Cn1c(-c2nonc2NC(=O)c2ccccc2F)nc2ccccc21,-3.8,1.6,·,-0.1,·,-14.0
Nc1ncnc2c1ncn2[C@@H]1O[C@H](CO)[C@H](O)C1O (stereo partly drawn),·,·,-2.5,·,·,·
Cc1c(CC(C)(C)C(=O)O)n(Cc2ccc(Cl)cc2)c2ccc(F)cc12,·,·,1.0,·,·,·
CCC(C)C(=O)Nc1nc(C)c(-c2csc(Nc3cc(Cl)ccc3OC)n2)s1 (stereo not drawn),·,·,·,·,71.9*,·
CCOC(=O)c1sc(=S)n(-c2cc(F)ccc2F)c1N,-4.0,6.8,-2.4,-0.2,-6.0,104.3*
Cn1c(CN2CCOCC2)c(C#N)c2ccccc21,6.5,-4.8,-3.9,2.1,-12.0,2.5
O=C(c1cccn2c(=O)c3cc(Br)ccc3nc12)N1CCN(c2ccccn2)CC1,-0.8,-2.5,0.2,7.7,·,-14.3
O=C(CCS(=O)(=O)c1cccc2nonc12)N1CCN(c2ccc(F)cc2)CC1,-4.2,4.3,·,0.5,·,-3.5
SMILES,CatS block,CatB block,Hsp90 block,CatB mixtures,Htt clearance,CatL inh
CC(=O)CCc1c(C)c2cccc(C)c2[nH]c1=O,-1.4,3.4,-1.4,0.2,·,104.5*
CCc1ccc(N=c2c([N+](=O)[O-])nn(-c3ccccc3)n2O)cc1,·,·,·,·,70.9*,·
CC(OC(=O)c1cccs1)C(=O)NCc1cccs1 (stereo not drawn),-1.2,-0.3,92.3*,0.5,·,8.4
C=CCn1cnc2c(c1=O)c1nc3ccccc3nc1n2-c1ccc(Cl)cc1,·,-2.1,-1.6,·,·,-5.1
CCOc1ccc(CCNC(=O)Cn2c(-c3nonc3N)nc3ccccc32)cc1OCC,3.2,64.5*,-5.2,51.0*,·,51.7*
NCCCCNS(=O)(=O)c1cccc2c(Cl)cccc12,·,·,-3.0,·,·,·
CCOC(=O)N1CCN(S(=O)(=O)c2ccc3c(c2)SCC(=O)N3)CC1,-7.2,-2.5,-1.4,2.7,-22.6,-3.1
O=C(CC(c1ccccc1)c1ccco1)N1CCOCC1 (stereo not drawn),59.4*,8.4,-1.1,6.7,·,18.5
Nc1nonc1-c1nc2ccccc2n1CC(=O)N1CCN(c2ccc(F)cc2)CC1,4.0,36.9*,-12.6,9.9,·,·
CCCCOc1ccccc1NC(=O)Cn1c(-c2nonc2N)nc2ccccc21,-6.6,53.7*,1.3,-3.2,·,60.0*
Cc1cc2ccccc2c(=O)[nH]1,2.6,0.1,-9.8,13.4,·,0.1
CC(N)C1CCC(C(=O)Nc2ccncc2)CC1 (stereo not drawn),·,·,1.8,·,·,·
NC(=S)c1ccc[n+]([C@@H]2O[C@@H](COP(=O)([O-])OP(=O)(O)OC[C@H]3O[C@@H](n4cnc5c(N)ncnc54)C(OP(=O)(O)O)[C@H]3O)C(O)C2O)c1 (stereo partly drawn),·,·,0.4,·,·,·
Cc1occc1C(=O)NC(C)C(C)(C)C (stereo not drawn),-0.5,-1.8,80.0*,5.9,18.6,-3.7
CCCCn1nc(-c2ccccc2)c2nc3ccccc3nc21,·,·,·,·,73.9*,·
Nc1ncnc2c1c(-c1ccc(Oc3ccccc3)cc1)cn2C1CCCC1,·,·,-1.0,·,·,·
CCOc1nc(C#N)nc(N2CCCCC2)n1,36.5*,15.1,0.7,10.7,·,58.6*
CN(C)CCNC(=O)c1cc2ccccc2oc1=O,9.3,4.5,-5.9,2.2,73.6*,-10.6
O=C(Nc1ccccc1C(=O)NC(Cc1ccccc1)C(=O)NC1CCCCCC1)c1ccccc1 (stereo not drawn),·,·,·,·,52.8,·
COc1cc2c(cc1OC)C(c1cc3cc4c(cc3[nH]c1=O)OCO4)N(C(=O)C(C)C)CC2 (stereo not drawn),·,·,·,·,84.4*,·
CC(=O)Nc1c(C(=O)C2CC2)oc2ccccc12,15.9,7.1,-0.5,33.7,55.7,4.5
CCSc1ccccc1C(=O)n1nnc2ccccc21,-5.6,32.2*,-4.6,29.7*,42.5,2.6
Cc1ccccc1Nc1cc2ccccc2c(=O)[nH]1,?,8.3,78.6*,12.4,·,9.6
CC(C)CC(OC(=O)c1cccs1)C(=O)NCc1cccs1 (stereo not drawn),13.4,7.8,-3.1,3.3,-14.8,-1.2
CCc1ccc(CNc2ccc(N3CCN(C(C)=O)CC3)cc2)cc1,·,·,57.4*,·,-32.5,·
SMILES,CatS block,CatB block,Hsp90 block,CatB mixtures,Htt clearance,CatL inh
O=[N+]([O-])c1nn(-c2ccc3c(c2)OCCO3)n(O)c1=NC1CCCCC1,·,·,·,·,-468.2,·
Cc1cccc(/C=N\NC(=O)c2csnn2)c1,·,·,·,·,2.4,·
CCOC(=O)N1CCN(S(=O)(=O)c2ccc3c(c2)OCC(=O)N3)CC1,-13.3,-0.1,-3.1,1.6,70.7*,-6.5
Nc1nc2n(n1)C1(CCCCC1)C1=C(CCCC1)N2,12.5,39.1*,19.9,68.9*,-19.8,3.7
C=CCSC1=C(C#N)C(c2ccc(C(C)C)cc2)CC(=O)N1 (stereo not drawn),1.6,-0.1,-2.3,1.7,38.5,-1.9
O=C1CCc2cc(S(=O)(=O)N3CCCC3C(=O)NC3CCCCCCC3)ccc2N1 (stereo not drawn),·,·,·,·,35.8,·

# Assay outcomes (PubChem BioAssay)
